Screening data: PubChem BioAssay, Sanford-Burnham Center for Chemical Genomics
Rows were chosen to be rich in hits. Some 1.1% of all compounds tested hit in one or more screens of this group.
GC-B act – GC-B (human) receptor activation; HEK293-GC-B cells, CNP EC30, cGMP TR-FRET; 0% at EC30 CNP, 100% saturating CNP; activation, % at 10 µM; hit rate 0.11% among 370,000; P20594;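 active = activation at 10 µM reaching about 35% in either raw or pattern-adjusted values, limit read from the data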
FAS TE block – blocks the thioesterase domain of human fatty acid synthase. P49327. recombinant FAS-TE, OMFH fluorogenic substrate, fluorescence endpoint. inhibition, % at 15 µM. hit rate 0.67% among 360,000;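 active = compounds whose normalised, plate-corrected inhibition of enzyme fluorescence in the single-dose primary screen is 50% or more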;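 also: 0% = DMSO with enzyme and 100% = substrate without enzyme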
GC-A act – GC-A (human) enzyme activation; activation, % at 10 µM; HEK293 GC-A cells, cGMP TR-FRET, EC30 ANP; 0% at EC30 ANP, 100% saturating ANP; P16066; hit rate 0.14% among 370,000; AID 1671463; in the data active = activation above about 40%
Target sequence (P16066 whole entry, looked up): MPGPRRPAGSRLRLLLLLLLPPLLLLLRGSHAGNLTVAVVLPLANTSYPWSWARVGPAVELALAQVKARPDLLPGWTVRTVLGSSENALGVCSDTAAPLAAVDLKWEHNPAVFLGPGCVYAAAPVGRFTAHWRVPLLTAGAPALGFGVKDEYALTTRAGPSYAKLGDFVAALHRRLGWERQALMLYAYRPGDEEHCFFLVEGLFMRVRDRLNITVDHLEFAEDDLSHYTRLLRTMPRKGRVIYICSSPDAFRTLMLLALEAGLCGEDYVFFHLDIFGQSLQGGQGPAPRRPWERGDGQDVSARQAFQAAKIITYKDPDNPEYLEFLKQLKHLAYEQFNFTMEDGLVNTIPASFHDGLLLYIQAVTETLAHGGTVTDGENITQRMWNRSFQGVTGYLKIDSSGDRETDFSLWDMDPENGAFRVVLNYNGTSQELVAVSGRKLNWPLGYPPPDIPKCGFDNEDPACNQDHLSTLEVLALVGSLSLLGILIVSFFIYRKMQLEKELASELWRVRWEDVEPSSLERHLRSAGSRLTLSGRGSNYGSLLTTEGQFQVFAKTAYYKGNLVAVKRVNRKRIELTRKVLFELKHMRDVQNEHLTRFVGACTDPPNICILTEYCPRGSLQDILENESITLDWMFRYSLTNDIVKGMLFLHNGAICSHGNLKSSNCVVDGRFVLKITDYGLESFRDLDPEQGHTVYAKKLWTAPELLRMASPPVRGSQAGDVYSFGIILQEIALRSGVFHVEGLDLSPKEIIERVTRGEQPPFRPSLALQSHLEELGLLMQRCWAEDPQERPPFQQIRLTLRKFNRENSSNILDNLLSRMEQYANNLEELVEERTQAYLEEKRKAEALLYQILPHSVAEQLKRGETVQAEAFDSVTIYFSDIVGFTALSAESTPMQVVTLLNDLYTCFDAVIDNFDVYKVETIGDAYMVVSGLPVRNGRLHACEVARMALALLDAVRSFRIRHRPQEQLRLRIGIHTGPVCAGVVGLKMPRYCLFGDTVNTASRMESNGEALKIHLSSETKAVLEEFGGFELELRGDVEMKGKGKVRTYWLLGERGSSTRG
aDG glyco up – alpha-DG glycosylation activation. Pro5-aDG cells, alpha-DG glycosylation AlphaScreen (IIH6); 0% Pro5, 100% B10-LARGE cell signal. activation, % at 10 µM. hit rate 0.22% among 360,000;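 active = activation of at least 8% versus controls, or a plate z-score of at least 8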;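 also: Pro5 are CHO cells carrying HIG-tagged alpha-DG that lacks glycosylation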
* = called active by the depositor; x = not tested or not shown; ! = repeats disagree.

SMILES	GC-B act	FAS TE block	GC-A act	aDG glyco up
CCOC(=O)c1c(C)oc2c1C(=O)c1ccccc1C2=O	-4	-3	-4	9.7*
N=c1n(CCN2CCCCC2)c2ccccc2n1CC(O)c1ccc(Cl)c(Cl)c1 (stereo not drawn)	-11	10	-38	0
COC(=O)[C@@]12CCCCC3=C1N(CCC3)C(=O)[C@H]2CC(=O)N1CCN(C(=O)C2CC2)CC1	3	x	2	x
O=C(Nc1nc2ccccc2s1)c1cccc(N2C(=O)CCC2=O)c1	0	-3	44*	0
COc1cccc(C2CC3(CC(C)(C)NC(=S)N3)Oc3cc(O)ccc32)c1 (stereo not drawn)	-3	-11	56*	0
COc1cc(/C=C2/SC(=S)N(Cc3ccccc3)C2=O)cc(Cl)c1O	1	-128	12	0
Cc1ccc(S(=O)(=O)N(C)CC(=O)O/N=C(\N)c2ccc([N+](=O)[O-])cc2)cc1	4	16	1	0
Cc1ccc(CSc2nnc(-c3cccs3)o2)cc1C	-1	x	-4	x
CC1(Cc2ccc(C(F)(F)F)nc2)C(=O)Nc2cc(-c3ccccc3Cl)ccc21 (stereo not drawn)	2	25	42*	1
Nc1[nH]c(C(=O)c2ccccc2)c(-c2cc(F)ccc2Br)c1C(=O)NCCc1c[nH]c2ccccc12	0	x	-8	x
Cc1sc(NC(=O)c2cccc(N3C(=O)CCC3=O)c2)nc1-c1ccccc1	-7	6	77*	0
O=[N+]([O-])c1cc(-c2nc(-c3ccncc3)no2)ccc1Cl	-12	6	-4	0
CCC(C)Sc1cccc(-c2nc3cc(C)ccn3c2NC2CCCCC2)c1 (stereo not drawn)	3	14	7	15*!
Brc1cccc(Cn2ccc3ccc(-c4ccc5ccn(Cc6cccc(Br)c6)c5c4)cc32)c1	-1	x	2	x
C[N+]1(CCC(=O)c2ccccc2)CCCCC1	0	-11	73*	0
CN(CCO)c1ccc2c(c1)Oc1ccccc1CN(Cc1cn(Cc3ccc(F)cc3)nn1)S2(=O)=O	1	x	0	x
CSc1nc2ccccc2n1Cc1cccc(F)c1	4	2	9	0
C=C(C)Cn1c(SCC(=O)N/N=C(\C)c2ccc(Br)cc2)nnc1-c1ccc(Br)cc1	-14	x	-22	x
N=c1c(S(=O)(=O)c2ccc(Cl)cc2)cc2c(=O)n3ccccc3nc2n1C1CCCCC1	-4	65*	6	-1
O=C(C(=O)N1CCC(CNS(=O)(=O)Cc2ccccc2)CC1)c1cccs1	4	x	-1	x
CCCNC(=O)C(Cc1ccccc1)NS(=O)(=O)c1ccc2c(c1)c(=O)n(C)c(=O)n2C (stereo not drawn)	3	-10	-4	0
O=C1C=C(c2ccc(F)cc2OCc2ccccc2)C[C@@H](c2ccc3c(c2)OCO3)C1	39*	28	30	0
COC(=O)C[C@H]1CC[C@@H]2[C@H](COc3ccc(NC(=O)c4cccc(F)c4)cc3C(=O)N2C)O1	1	x	1	x
CCc1ccc(Nc2nnc(SC3CCOC3=O)s2)cc1 (stereo not drawn)	1	-2	48*	0
CCOC(=O)N1CCN(Cc2cc(=O)oc3ccc4ccccc4c23)CC1	-3	10	5	0
SMILES	GC-B act	FAS TE block	GC-A act	aDG glyco up
COc1ccc(N2CCN(C(=O)C3Cc4ccccc4CN3C(=O)c3ccccc3)CC2)cc1 (stereo not drawn)	-4	10	0	0
O=S(=O)(c1ccccc1)[C@@]1(c2ccccc2)C[C@@H]2ON=C(c3cccc(Br)c3)[C@@H]2C1	-4	55*	-5	0
COc1cccc(-c2cc(C(C)=O)c3n(c2=O)CCC3)c1OC	-4	x	3	x
O=C1CCS/C(=N\N=C\c2ccc(Cl)cc2Cl)N1	-5	-1	56*	0
COC(=O)c1cc2c(c3c4ccccc4n(S(=O)(=O)c4cccc(C)c4)c13)C(=O)N(C)C2	-9	x	-7	x
COC(=O)C[C@H]1CC[C@H]2[C@H](COc3ccc(NC(=O)c4cccs4)cc3C(=O)N2C)O1	4	x	3	x
O=C(OCn1ncc(Cl)c(Cl)c1=O)c1ccccc1Cl	33	24	43*	0
O=C(OC12CCCN(C1)/C(=C/c1ccccc1)C2)c1cccc(F)c1 (stereo not drawn)	-17	x	1	x
O=C1C[C@H](C(=O)Nc2ccc(Cl)cc2)[C@@H](c2ccccc2)O1	-7	x	-2	x
COc1ccccc1N(Cc1ccccc1)S(=O)(=O)c1cccc(C(=O)NC2CC(C)(C)NC(C)(C)C2)c1	2	-6	-9	9.1*
CC1(c2nnnn2C2CCCCC2)CSCC(=O)N1CCc1ccc(O)cc1 (stereo not drawn)	2	x	-7	x
COc1ccc2c(c1)[C@H]1[C@H](CO2)[C@H](c2ccccc2)[C@]2(C)C(=O)Nc3cc(Cl)ccc3C(=O)N12	x	89*	x	0
ClCc1nnc(-c2cc3c(s2)CCCC3)o1	2	7	54*	0
Cc1ccc(/C=C2/NC(=O)N(Cc3ccccc3F)C2=O)o1	42*	-10	60*	0
COC(=O)CSc1nn(-c2ccc(F)cc2)c(=S)s1	-10	10	40*	0
CC(C)C[C@H](NC(=O)C1CCCC1)C(=O)N1CCC[C@H]1C(=O)NCc1ccccc1	2	x	1	x
COc1ccc(Nc2c3c(c(C#N)c4nc5ccccc5n24)CCC3)cc1	28	-5	41*	0
O=C(OCc1ccccc1)N1CCC2CC1c1cc(N3CCN(C(=S)NCCc4ccccc4)CC3)ccc12 (stereo not drawn)	4	25	1	0
Cc1nnc(SCc2cc([N+](=O)[O-])cc3c2OCOC3)n(N)c1=O	6	5	-2	-1
Cc1ccc(N2C(=O)c3cccc4c([N+](=O)[O-])ccc(c34)C2=O)c2cccnc12	41*	-67	4	0
CCOC(=O)[C@]12CCCCC/C=C\1N(Cc1ccc(OC)cc1)C(=O)[C@H]2CC(=O)NCc1cccc2ccccc12	3	x	0	x
COC(=O)C1CN(Cc2ccc(F)cc2)CCS(=O)(=O)N1Cc1ccc(C(F)(F)F)cc1 (stereo not drawn)	-6	x	-3	x
Cc1c(Cl)c([N+](=O)[O-])nn1CC(=O)N1CCc2ccccc2C1	3	51*	-1	0
Cc1ccc(-c2cc(C(=O)NN=Cc3cc(Br)ccc3O)[nH]n2)cc1C	6	x	1	x
Cc1ccc2nc(NC(=O)C3CCCN(S(=O)(=O)c4cccnc4)C3)sc2c1 (stereo not drawn)	-8	9	48*	0
NC1=NC(=O)/C(=C\c2ccc(-c3ccc(Cl)cc3)o2)S1	38*	-11	33	0
COc1cc(C(=O)NC2CCN(C)CC2)ccc1Nc1ncc2c(n1)N(Cc1ccccc1)CCC(=O)N2C	38*	-8	33	-1
CCn1cnc2c1c(=O)n(Cc1csc(-c3ccccc3)n1)c(=O)n2Cc1ccccc1	51*	20	38	1
COC(=O)[C@]12C[C@H](CC(=O)N3CCC(c4ccccc4)CC3)C(=O)N(Cc3ccccc3)C1=C[C@H](C(C)(C)C)O[C@@H]2C	-6	x	-3	x
CC1=C2N=C(N)N(Cc3ccccc3)C(Cc3ccccc3)C2n2c(=O)n(-c3ccccc3)c(=O)n2C1 (stereo not drawn)	-7	x	-12	x
